Our source for the Potency values is PubChem BioAssay (Tox21).

Records with an inconclusive call do not appear. A structure can be active in one record and inactive in another. The source made the active and inactive calls. Unless noted, the call rests on the fitted dose curve.

Assay [1] is described as follows: Nuclear factor erythroid 2-related factor 2/antioxidant responsive element (Nrf2/ARE) small molecule agonists: qHTS cell viability counter screen in human keratinocytes (AID 1919968; active means well fitted curve in the direction sought with a large enough effect in the repeat runs; an effect the other way counts as inactive or inconclusive; further: nearly all actives have a fitted effect of over 55% in size). In a few lines:
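Cells of the KeratinoSens line were plated at 1,500 per well and left for 5 h before compound transfer from DMSO stocks. After a 23 h incubation (37 C, 5% CO2), CellTiter-Fluor was added. Signal was taken as fluorescence intensity 1 h later.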
In general terms: In qHTS, concentration-response curves come from the screen itself.

Assay [2] in a line: Nuclear factor erythroid 2-related factor 2/antioxidant responsive element (Nrf2/ARE) small molecule agonists: luciferase reporter gene qHTS assay in human keratinocytes (AID 1919969; further: nearly all actives have a fitted effect of over 35% in size; further: potency means the concentration at half of the fitted maximal effect). (In a reporter assay the amount or activity of a reporter protein is the signal.)
Assay [3] has as its target Gonadotropin-releasing hormone receptor (Homo sapiens) (UniProt P30968). As to the kind of experiment: Human gonadotropin-releasing hormone receptor (GnRHR) small molecule agonists, calcium flux assay in GnRHR-HEK293 cells (AID 1920063). Further: nearly all actives have a fitted effect of over 35% in size. In a few lines: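 Compounds dissolved in DMSO are pin-transferred onto dye-loaded GnRHR-HEK293 cells, which were seeded 18 h before at 37 C/5% CO2. Calcium signal is read as fluorescence intensity at 1 s intervals for 3 min.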
On the technique in general: A change in cytosolic calcium serves as a functional read-out for many receptors and channels.

The target in assay [4] is KiSS-1 receptor (Homo sapiens) (UniProt Q969F8). The assay can be described thus: Human kisspeptin (KISS1R) small molecule agonists, calcium flux assay in KISS1R-HEK293 cells (AID 1920064; active means well fitted curve in the direction sought with a large enough effect in the repeat runs; an effect the other way counts as inactive or inconclusive). In a few lines:
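Cell line: HEK293, stable human KISS1R. Dye loading 1 h at 37 C after 18 h culture. Read: kinetic fluorescence, 480/540 nm, 3 min at 1 s intervals.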

Assay [5] is described as follows: G protein-coupled receptor (GPCR) small molecule agonists, calcium flux assay: HEK293 wild type cell line counter screen (AID 1920065). In a few lines: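 Tox21 10K compounds, 15 concentrations each in triplicate, pin-transferred in DMSO onto dye-loaded cells; kinetic read at 480/540 nm for 3 min, 1 s intervals.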
The nature of assay [6]: p53 small molecule agonists, cell-based qHTS assay with human liver microsomes: qHTS cell viability counter screen (AID 1963579). Further: nearly all actives have a fitted effect of over 45% in size. In a few lines:
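p53RE-bla cells (4,000/well) were pre-incubated 5 h at 37 C, then given compounds in DMSO plus human liver microsomes (0.5 mg/mL final) and NADPH (0.5 mg/mL final) for 16 h at 37 C. Viability was read by CellTiter-Glo luminescence.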

Assay [7] in a line: p53 small molecule agonists, cell-based qHTS assay with rat liver microsomes: qHTS cell viability counter screen (AID 1963580). Further: nearly all actives have a fitted effect of over 45% in size. In a few lines:
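Luminescent ATP readout (CellTiter-Glo, 30 min at room temperature) reports viability of p53RE-bla HCT-116 cells after 16 h at 37 C with test compounds under metabolic activation by rat liver microsomes and NADPH at 0.5 mg/mL final each.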

Assay [8] can be described thus: p53 small molecule agonists, cell-based qHTS assay: qHTS cell viability counter screen (AID 1963581). Further: nearly all actives have a fitted effect of over 45% in size. In a few lines: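 ATP content measured by luminescence in HCT-116 p53RE-bla cells treated 16 h at 37 C, same wells as the reporter screen.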
A short description of assay [9]: p53 small molecule agonists, cell-based qHTS assay (AID 1963582; active means well fitted activation curve with a large enough effect in the signal ratio in the repeat runs, not every such curve was filed as active; the % refers to the signal ratio). In a few lines: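 16 h compound exposure (37 C) of p53 response element–bla cells, preceded by 5 h recovery at 37 C/5% CO2; read-out via LiveBLAzer B/G FRET substrate, 2 h RT, fluorescence intensity.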
In assay [10] the target is 5-hydroxytryptamine receptor 2A (Homo sapiens) (UniProt P28223). As to the kind of experiment: 5-hydroxytryptamine receptor 2A (HTR2A) small molecule antagonists, cell-based qHTS assay (AID 1963586). Further: nearly all actives have a fitted effect of over 45% in size. In a few lines:
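CHO cells stably expressing human HTR2A were plated for 18 h at 37 C, then loaded with calcium dye for 1 h. Compounds were preincubated 5 min at room temperature before DOI (4 nM solution) was added. Kinetic fluorescence was read for 3 min.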

Assay [11] shares this target. As to the kind of experiment: 5-hydroxytryptamine receptor 2A (HTR2A) small molecule agonists, cell-based qHTS assay (AID 1963587). Further: nearly all actives have a fitted effect of over 30% in size. In a few lines: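 HTR2A-CHO cells, plated 18 h at 37 C/5% CO2, dye-loaded 1 h at 37 C; compounds in DMSO added by pin tool (agonist mode). Intracellular calcium flux read as kinetic fluorescence on FDSS over 2 min at 1 s intervals.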
Assay [12] has as its target Muscarinic acetylcholine receptor M1 (Homo sapiens) (UniProt P11229). As to the kind of experiment: Cholinergic receptor muscarinic 1 (CHRM1) small molecule antagonists, cell-based qHTS assay (AID 1963588). Further: nearly all actives have a fitted effect of over 40% in size. Further: potency means the concentration at half of the fitted maximal effect. In a few lines:
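Compounds were tested at 15 concentrations in three independent runs. Dye-loaded CHRM1-CHO cells were exposed 5 min at room temperature before stimulation by acetylcholine added at 50nM. Intracellular calcium was read kinetically on FDSS for 3 min.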

The target is the same in assay [13]. The assay can be described thus: Cholinergic receptor muscarinic 1 (CHRM1) small molecule agonists, cell-based qHTS assay (AID 1963589). Further: nearly all actives have a fitted effect of over 35% in size. In a few lines:
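Homogeneous fluorescence calcium flux, agonist mode. Human M1-expressing CHO cells; compound dosed at 15 concentrations, three independent runs; signal sampled every 1 sec.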

Assay [14] is described as follows: cAMP Responsive Elements (CRE) small molecule agonists, cell-based qHTS assay (AID 1963590). In a few lines:
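HEK 293T cells stably bearing CRE-bla were plated at 2,000 cells per well and rested 18 h. Compounds, positive controls or DMSO were added for 3 h at 37 C. LiveBLAzer B/G substrate was then loaded for 2 h at room temperature.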

The nature of assay [15]: cAMP Responsive Elements (CRE) small molecule antagonists, cell-based qHTS assay (AID 1963591; active means well fitted inhibition curve with a large enough effect in the signal ratio in the repeat runs, not every such curve was filed as active; the % refers to the signal ratio). In a few lines:
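First, CRE-bla HEK293T cells settled 18 h at 37 C. Next, compound and 0.25 uM final NKH477 were applied for 3 h. Last, LiveBLAzer B/G substrate was loaded for 2 h at room temperature.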

Assay [16] concerns the target Beta-2 adrenergic receptor (Homo sapiens) (UniProt P07550). The assay can be described thus: Adrenergic beta2 receptor (ADRB2) small molecule agonists, cell-based qHTS assay (AID 1963593).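 Further: CHO cells stably overexpressing human ADRB2.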 In a few lines:
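CHO cells stably over-expressing ADRB2 were plated overnight at 37C, then dosed with compounds plus a stimulation mix containing 100uM IBMX and 25uM Ro-20-1724 for 0.5hr at room temperature. cAMP was measured by HTRF competition, 1hr.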

The target in assay [17] is D(2) dopamine receptor (Homo sapiens) (UniProt P14416). The assay can be described thus: Dopamine D2 receptor (DRD2) small molecule agonists, cell-based qHTS assay (AID 1963594). Further: nearly all actives have a fitted effect of over 35% in size. In a few lines: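 HEK293 cells stably expressing DRD2 were cultured 24 h at 37 C, then given Ro20-1724 (0.1 mM final) and compounds for 10 min at room temperature. NKH477 (200nM) was then added for 30 min. cAMP was read by HTRF.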
Sequence of D(2) dopamine receptor (Homo sapiens) (P14416 whole entry, looked up): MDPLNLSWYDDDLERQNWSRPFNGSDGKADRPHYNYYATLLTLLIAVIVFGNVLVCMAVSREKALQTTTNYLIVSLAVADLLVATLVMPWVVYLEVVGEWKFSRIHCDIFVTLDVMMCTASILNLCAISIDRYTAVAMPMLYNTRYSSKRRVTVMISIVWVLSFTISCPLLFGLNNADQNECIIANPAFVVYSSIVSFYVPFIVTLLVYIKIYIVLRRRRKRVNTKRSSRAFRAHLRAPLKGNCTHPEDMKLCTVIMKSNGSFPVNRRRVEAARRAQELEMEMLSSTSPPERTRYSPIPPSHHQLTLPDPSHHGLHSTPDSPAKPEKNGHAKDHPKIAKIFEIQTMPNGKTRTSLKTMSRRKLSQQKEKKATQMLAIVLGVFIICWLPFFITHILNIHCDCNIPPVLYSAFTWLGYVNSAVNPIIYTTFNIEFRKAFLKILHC

For assay [18] the target is unchanged. The assay can be described thus: Dopamine D2 receptor (DRD2) small molecule antagonists, cell-based qHTS assay (AID 1963595; active means well fitted inhibition curve with a large enough effect in the signal ratio in the repeat runs, with a control signal flat; the % refers to the signal ratio). In a few lines:
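Readout: HTRF cAMP, cAMP-d2 competing with cellular cAMP for anti-cAMP cryptate, read after 1 h. Cells: DRD2-HEK293. Conditions: 0.1 mM Ro20-1724, 12 nM quinpirole, 200 nM NKH477, 30 min RT.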

A short description of assay [19]: p53 small molecule agonists, cell-based qHTS assay with rat liver microsomes (AID 1963578). In a few lines: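 p53RE-bla cells were exposed to compounds together with rat liver microsomes (0.5 mg/mL final) and NADPH (0.5 mg/mL final) for 16 h at 37 C, then read by LiveBLAzer beta-lactamase fluorescence after 2 h at room temperature.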
For assay [20], the target named is Beta-2 adrenergic receptor (Homo sapiens) (UniProt P07550). The assay can be described thus: Adrenergic beta2 receptor (ADRB2) small molecule antagonists, cell-based qHTS assay (AID 1963592). Further: series mostly up to about 92 µM; nearly all actives have a fitted effect of over 50% in size. In a few lines: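 Assay format: CHO-ADRB2 cells, 18-20hr seeding at 37C/5% CO2, then compound plus 1nM isoproterenol agonist mix for 0.5hr RT. Homogeneous time-resolved fluorescence cAMP detection after 1hr, expressed as 665/615 nm ratio.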
Sequence of Beta-2 adrenergic receptor (Homo sapiens) (P07550 whole entry, looked up): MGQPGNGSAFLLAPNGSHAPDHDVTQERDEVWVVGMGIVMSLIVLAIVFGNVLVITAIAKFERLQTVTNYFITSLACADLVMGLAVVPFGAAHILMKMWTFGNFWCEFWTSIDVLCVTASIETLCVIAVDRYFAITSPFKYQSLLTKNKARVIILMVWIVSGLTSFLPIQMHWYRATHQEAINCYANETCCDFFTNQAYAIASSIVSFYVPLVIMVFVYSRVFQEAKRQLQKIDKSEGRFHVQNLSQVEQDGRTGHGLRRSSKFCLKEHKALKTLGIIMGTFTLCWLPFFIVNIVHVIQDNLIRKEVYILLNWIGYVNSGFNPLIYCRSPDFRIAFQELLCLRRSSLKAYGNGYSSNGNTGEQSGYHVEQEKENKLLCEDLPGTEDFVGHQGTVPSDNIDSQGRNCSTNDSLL

Sequence of Muscarinic acetylcholine receptor M1 (Homo sapiens) (P11229 whole entry, looked up): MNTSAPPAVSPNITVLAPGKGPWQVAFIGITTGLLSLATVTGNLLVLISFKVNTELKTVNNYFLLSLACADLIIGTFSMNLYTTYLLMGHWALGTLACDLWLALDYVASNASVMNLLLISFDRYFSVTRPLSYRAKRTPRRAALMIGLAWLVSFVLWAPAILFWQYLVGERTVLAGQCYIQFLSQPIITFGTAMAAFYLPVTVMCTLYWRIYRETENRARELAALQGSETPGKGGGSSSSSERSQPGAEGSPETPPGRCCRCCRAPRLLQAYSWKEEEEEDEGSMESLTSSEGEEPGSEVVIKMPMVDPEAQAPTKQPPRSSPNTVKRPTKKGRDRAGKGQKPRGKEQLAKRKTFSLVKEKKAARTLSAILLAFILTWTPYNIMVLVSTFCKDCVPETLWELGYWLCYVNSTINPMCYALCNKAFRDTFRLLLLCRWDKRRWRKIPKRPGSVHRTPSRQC
Sequence of 5-hydroxytryptamine receptor 2A (Homo sapiens) (P28223 whole entry, looked up): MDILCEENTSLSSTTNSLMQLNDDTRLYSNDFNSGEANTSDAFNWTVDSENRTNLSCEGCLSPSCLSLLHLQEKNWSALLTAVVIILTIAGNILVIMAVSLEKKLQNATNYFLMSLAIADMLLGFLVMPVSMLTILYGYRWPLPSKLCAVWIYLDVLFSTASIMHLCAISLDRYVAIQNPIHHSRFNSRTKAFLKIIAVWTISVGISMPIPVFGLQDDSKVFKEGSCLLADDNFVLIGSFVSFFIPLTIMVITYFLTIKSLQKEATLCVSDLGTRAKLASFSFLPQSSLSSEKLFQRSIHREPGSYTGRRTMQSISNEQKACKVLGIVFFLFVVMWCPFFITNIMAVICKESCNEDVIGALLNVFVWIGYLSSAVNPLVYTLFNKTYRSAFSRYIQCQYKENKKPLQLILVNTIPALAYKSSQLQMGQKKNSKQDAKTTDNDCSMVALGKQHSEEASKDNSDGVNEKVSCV
Sequence of KiSS-1 receptor (Homo sapiens) (Q969F8 whole entry, looked up): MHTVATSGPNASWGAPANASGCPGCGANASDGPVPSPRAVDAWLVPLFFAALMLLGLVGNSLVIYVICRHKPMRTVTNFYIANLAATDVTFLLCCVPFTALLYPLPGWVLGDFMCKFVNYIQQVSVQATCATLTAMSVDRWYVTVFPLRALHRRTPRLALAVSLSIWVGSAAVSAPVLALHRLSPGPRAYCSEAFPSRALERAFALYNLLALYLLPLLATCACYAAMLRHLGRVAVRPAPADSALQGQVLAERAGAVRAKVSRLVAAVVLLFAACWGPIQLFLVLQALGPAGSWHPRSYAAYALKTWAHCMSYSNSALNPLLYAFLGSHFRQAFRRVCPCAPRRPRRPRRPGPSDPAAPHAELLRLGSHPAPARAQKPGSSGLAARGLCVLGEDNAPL
Sequence of Gonadotropin-releasing hormone receptor (Homo sapiens) (P30968 whole entry, looked up): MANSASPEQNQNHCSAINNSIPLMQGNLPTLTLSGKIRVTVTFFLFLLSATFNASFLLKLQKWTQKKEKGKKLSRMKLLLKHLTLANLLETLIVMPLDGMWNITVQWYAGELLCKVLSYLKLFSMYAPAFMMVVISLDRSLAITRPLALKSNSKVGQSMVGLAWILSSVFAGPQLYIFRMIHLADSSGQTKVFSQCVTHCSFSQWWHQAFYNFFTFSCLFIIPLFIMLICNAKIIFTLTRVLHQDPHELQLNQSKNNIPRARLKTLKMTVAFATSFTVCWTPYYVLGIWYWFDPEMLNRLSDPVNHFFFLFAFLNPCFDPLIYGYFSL

With `CCOP(=S)(OCC)Oc1cc(C)nc(C(C)C)n1`, the Potency result in assay [1], in [2], in [3], in assay [4], in assay [5] and in assay [6] was “inactive” throughout. In addition, the Potency result in [7], in assay [8], in assay [9], in [10], in [11] and in assay [12] was “inactive” in each case. Also, the Potency entry in assay [13], in [14], in assay [15], in assay [16], in [17] and in assay [18] was “inactive” throughout.

With `O=C(NC(=O)c1c(F)cccc1F)Nc1cc(Cl)c(OC(F)(F)C(F)C(F)(F)F)cc1Cl` (centres undefined), the Potency result in [1], in [2], in assay [3], in assay [4], in assay [5] and in [19] was “inactive” throughout. Moreover, the Potency result in assay [6], in assay [7], in assay [8], in assay [9], in assay [10] and in assay [11] was “inactive” in each case. The Potency entry in assay [13], in assay [14], in assay [15], in assay [20], in [16] and in assay [17] was “inactive” in each case. Besides, the Potency in assay [12] is 9.42 µM (active).

Consider `Cc1ccc(C(=O)Cl)cc1`, for which the Potency result in assay [1], in assay [2], in [3], in assay [4], in assay [5] and in assay [19] was “inactive” each time. The Potency result in assay [6], in assay [7], in [8], in assay [9], in assay [10] and in assay [11] was “inactive” in each case. Besides, the Potency entry in assay [12], in assay [13], in assay [14], in [15], in [20] and in assay [16] was “inactive” throughout. In assay [17], the Potency result was “inactive”.

For `C=Cc1cccc(CCl)c1`, the Potency result in assay [1], in [2], in assay [3], in assay [4], in [5] and in assay [6] was “inactive” each time. Moreover, the Potency entry in assay [8], in [9], in assay [10], in [11], in assay [12] and in assay [14] was “inactive” in each case. Moreover, the Potency result in [15], in assay [20] and in assay [18] was “inactive” throughout.

For the compound `O=P(O)(O)CCCl`, the Potency result in [1], in assay [2], in [3], in [4], in assay [5] and in assay [19] was “inactive” in each case. Besides, the Potency result in assay [6], in assay [7], in assay [8], in assay [9], in assay [10] and in assay [11] was “inactive” throughout. The Potency entry in assay [12], in assay [13], in assay [14], in assay [15], in assay [20] and in assay [16] was “inactive” in each case. The Potency result in assay [17] and in assay [18] was “inactive” throughout.

With `CC(C)(C)OOC(C)(C)CCC(C)(C)OOC(C)(C)C`, the Potency result in [1], in assay [2], in assay [3], in assay [4], in assay [5] and in [19] was “inactive” each time. Moreover, the Potency result in [6], in [7], in assay [8], in [9], in assay [10] and in [11] was “inactive” throughout. Further, the Potency entry in assay [12], in [13], in assay [14], in [15], in assay [16] and in [18] was “inactive” throughout.

With `O=P(Oc1ccccc1)(Oc1ccccc1)Oc1ccccc1`, the Potency entry in assay [1], in [3], in [4], in assay [5], in [6] and in [7] was “inactive” throughout. For the same compound, the Potency result in assay [8], in assay [11], in assay [12], in [13], in assay [14] and in assay [15] was “inactive” throughout. Besides, the Potency result in [20] and in [17] was “inactive” each time. The Potency in assay [2] is 60.8 µM (active) and inactive.

For the compound `C=C(C)[C@@H]1CC=C(C=O)CC1`, the Potency entry in assay [1], in [2], in assay [3], in assay [4], in assay [5] and in assay [7] was “inactive” each time. Moreover, the Potency result in assay [9], in assay [10], in assay [11], in assay [12], in assay [13] and in [14] was “inactive” throughout. Also, the Potency result in [15], in assay [20] and in assay [18] was “inactive” in each case.
